Consider 24 compounds from PubChem BioAssay (Tox21).

The nature of assay [1]: qHTS assay to identify small molecule agonists of the estrogen receptor alpha (ER-alpha) signaling pathway in the presence of an antagonist - cell viability counter screen (AID 1259386).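 Also: cells exposed to compounds for 22 h at 37 °C before the viability read; nearly all actives have a fitted effect of over 30% in size.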 Also: potency is read from the fitted curve at half-maximal effect. The gist of the method:
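Cells are starved of estrogens for 5 days in charcoal-stripped serum, seeded for 24hr and co-treated with ICI-182,780 (10.0nM final) and test compounds. After 22hr at 37C, viability is read as CellTiter-Fluor fluorescence.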

In assay [2] the target is Progesterone receptor (Homo sapiens) (UniProt P06401). The experiment in a line: qHTS assay to identify small molecule agonists of the progesterone receptor (PR) signaling pathway (AID 1346784; calls by dose curve; also: nearly all actives have a fitted effect of over 30% in size). The essentials: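 Cells (PR-UAS-bla HEK 293T, GripTite) were plated in assay medium containing 2% charcoal-stripped FBS and incubated 6 hr. Test compounds in DMSO were added for 16 hr at 37C. FRET substrate was then loaded for 2 hr at room temperature before fluorescence reading.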
Background: Quantitative high-throughput screening tests each substance at several concentrations.

The nature of assay [3]: qHTS assay to identify small molecule antagonists of the progesterone receptor (PR) signaling pathway - cell viability counter screen (AID 1346798). Also: series mostly up to about 92 µM; nearly all actives have a fitted effect of over 50% in size. The essentials: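 Counter screen for cytotoxicity: viability of PR-UAS-bla HEK293T cells was measured with CellTiter-Glo luminescence following 16 hr compound exposure in the presence of R5020.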
Assay [4] is described as follows: qHTS assay to identify small molecule agonists of the progesterone receptor (PR) signaling pathway - cell viability counter screen (AID 1346799; calls by dose curve; also: nearly all actives have a fitted effect of over 45% in size). The essentials:
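Cells (PR-UAS-bla HEK293T) are plated at 3,000/well in 2% charcoal-stripped FBS medium, rested 6 hr, dosed and incubated 16 hr at 37C. CellTiter-Glo is then added and luminescence measured after 30 min at room temperature.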

The nature of assay [5]: qHTS assay to identify small molecule antagonists of the TGF-beta/Smad signaling pathway - cell viability counter screen (AID 1346824). Also: nearly all actives have a fitted effect of over 50% in size. The essentials: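 SBE-bla HEK 293T cells, incubated overnight, then compound plus 0.25 ng/mL TGF-beta1 (stock added) for 5 hr at 37 C. Viability was read in the same wells by CellTiter-Glo luminescence after 30 min at room temperature.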

A short description of assay [6]: qHTS assay to identify small molecule agonists of the TGF-beta/Smad signaling pathway - cell viability counter screen (AID 1346829). Also: top concentration of the series differs between compounds; nearly all actives have a fitted effect of over 45% in size. The gist of the method: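 CellTiter-Glo luminescence readout; SBE-bla HEK 293T cells, overnight plating, compound 5 hr at 37 C/5% CO2, then bla substrate 2 hr RT, then CellTiter-Glo 30 min RT.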
A short description of assay [7]: qHTS assay to identify small molecule agonists of the TGF-beta/Smad signaling pathway (AID 1346859; active = well fitted activation curve with a large enough effect in the signal ratio in the repeat runs, not every such curve was filed as active; the % refers to the signal ratio; also: series mostly up to about 77 µM). The essentials: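 Reporter line: HEK 293T with stably integrated SBE-controlled beta-lactamase. Compound exposure lasts 5 hr at 37 C and 5% CO2; substrate loading follows for 2 hr at room temperature, with emission read at 460 and 530 nm.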
Assay [8] addresses Thyrotropin-releasing hormone receptor (Homo sapiens) (UniProt P34981). The experiment in a line: qHTS assay to identify small molecule antagonists of the thyrotropin-releasing hormone receptor (TRHR) signaling pathway (AID 1346877; active = well fitted inhibition curve with a large enough effect in the repeat runs, not every such curve was filed as active; also: series mostly up to about 51 µM). The gist of the method: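 Cells (TRHR-HEK293) are plated and kept 18 h at 37 °C/5% CO2. A calcium-sensitive dye is added for 2 h, compound follows for 5 min at room temperature, and TRH is then given at 1 nM final.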

The target of assay [9] is Progesterone receptor (Homo sapiens) (UniProt P06401). The experiment in a line: qHTS assay to identify small molecule antagonists of the progesterone receptor (PR) signaling pathway (AID 1346795; active = well fitted inhibition curve with a large enough effect in the signal ratio in the repeat runs, not every such curve was filed as active; the % refers to the signal ratio). The essentials: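 Antagonist mode: compounds tested against 1 nM (final) promegestone stimulation in HEK293T cells expressing PR-UAS-bla reporter, 16 hr at 37C, 5% CO2; beta-lactamase activity detected via B/G FRET substrate after 2 hr at room temperature.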

Inconclusive results are not listed. Active and inactive are the calls of the source. Unless noted, calls follow the shape of the dose curve; as a rule, active = well fitted curve in the direction sought with a large enough effect in the repeat runs; inconclusive = weak or mixed curves; inactive = no such curve, though single readings can be large; an effect the other way counts as inactive or inconclusive.

Sequence of Thyrotropin-releasing hormone receptor (Homo sapiens) (P34981 whole entry, looked up): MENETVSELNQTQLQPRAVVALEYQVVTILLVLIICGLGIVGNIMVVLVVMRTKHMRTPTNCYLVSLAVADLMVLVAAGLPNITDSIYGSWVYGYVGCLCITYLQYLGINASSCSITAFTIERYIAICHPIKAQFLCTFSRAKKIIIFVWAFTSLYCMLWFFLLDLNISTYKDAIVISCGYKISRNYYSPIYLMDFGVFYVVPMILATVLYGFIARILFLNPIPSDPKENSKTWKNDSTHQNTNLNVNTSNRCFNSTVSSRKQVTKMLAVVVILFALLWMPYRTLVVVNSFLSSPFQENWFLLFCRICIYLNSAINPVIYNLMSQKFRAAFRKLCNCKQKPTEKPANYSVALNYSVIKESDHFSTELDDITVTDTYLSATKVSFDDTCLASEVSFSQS
Sequence of Progesterone receptor (Homo sapiens) (P06401 whole entry, looked up): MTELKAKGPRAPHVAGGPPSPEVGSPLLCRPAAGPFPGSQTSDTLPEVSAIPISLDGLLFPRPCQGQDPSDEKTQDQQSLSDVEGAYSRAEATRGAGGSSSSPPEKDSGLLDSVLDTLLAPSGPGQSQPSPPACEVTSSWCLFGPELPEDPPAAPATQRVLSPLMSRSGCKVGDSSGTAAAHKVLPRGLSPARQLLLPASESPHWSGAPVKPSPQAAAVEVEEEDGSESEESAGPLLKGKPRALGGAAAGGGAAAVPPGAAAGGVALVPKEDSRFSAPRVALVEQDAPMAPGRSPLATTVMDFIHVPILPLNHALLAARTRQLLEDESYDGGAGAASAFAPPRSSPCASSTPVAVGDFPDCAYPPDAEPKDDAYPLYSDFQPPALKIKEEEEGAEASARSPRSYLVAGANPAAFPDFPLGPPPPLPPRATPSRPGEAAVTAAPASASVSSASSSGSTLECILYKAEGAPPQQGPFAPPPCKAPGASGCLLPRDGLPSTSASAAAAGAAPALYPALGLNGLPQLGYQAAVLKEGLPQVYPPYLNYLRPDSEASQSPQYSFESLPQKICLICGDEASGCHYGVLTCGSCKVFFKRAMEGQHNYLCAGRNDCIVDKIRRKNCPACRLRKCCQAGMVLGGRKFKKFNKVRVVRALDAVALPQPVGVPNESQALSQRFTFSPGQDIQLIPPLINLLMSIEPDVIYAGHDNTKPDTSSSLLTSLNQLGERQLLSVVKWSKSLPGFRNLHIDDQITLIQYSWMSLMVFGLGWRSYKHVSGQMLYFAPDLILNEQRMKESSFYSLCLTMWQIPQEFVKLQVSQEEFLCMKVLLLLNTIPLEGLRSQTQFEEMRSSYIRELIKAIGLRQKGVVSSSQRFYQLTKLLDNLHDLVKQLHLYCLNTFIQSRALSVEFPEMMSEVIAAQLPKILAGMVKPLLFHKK

Consider `Cn1c(CCCC(=O)O)nc2cc(N(CCCl)CCCl)ccc21`, for which the Potency entry in assay [1], in [2], in assay [3], in assay [4], in [6] and in [8] was “inactive” throughout. Also, the outcome in [5] and in [7] was inactive.

Consider `OP(O)c1ccccc1`, for which the Potency entry in assay [1], in [2], in [9], in [4], in assay [6] and in assay [8] was “inactive” throughout. In addition, the call in assay [5] and in assay [7] was inactive.

In the case of `O=C1CC(=O)NC(=O)N1`, the Potency result in assay [1], in assay [2], in assay [9], in [3], in assay [4] and in assay [6] was “inactive” in each case. The Potency result in assay [8] is “inactive”. For the same compound, the outcome in [5] and in assay [7] was inactive.

For the compound `CN(C)C1CCCCC1`, the Potency result in [1], in assay [2], in assay [9], in assay [3], in assay [4] and in assay [6] was “inactive” in each case. The Potency result in assay [8] was “inactive”. Moreover, the call in assay [5] and in assay [7] was inactive.

`O=C/C=C/c1ccco1`: the Potency result in [1], in [2], in assay [9], in assay [4], in assay [6] and in assay [8] was “inactive” in each case. Further, the call in assay [5] and in assay [7] was inactive.

With `CC1=C2[C@H]3OC(=O)[C@@H](C)[C@@H]3CC[C@@]2(C)C=CC1=O`, the Potency result in assay [1], in assay [2], in assay [9], in assay [3], in assay [4] and in assay [6] was “inactive” in each case. Also, the Potency result in assay [8] is “inactive”. Moreover, in [7], the compound was called inactive.

Take `CCOC(=O)c1ncn2c1CN(C)C(=O)c1c(I)cccc1-2`: the Potency result in assay [1], in assay [2], in assay [9], in assay [3], in [4] and in assay [8] was “inactive” throughout. The call in assay [5] and in assay [7] was inactive.

In the case of `NNCc1ccccc1`, the Potency result in assay [1], in assay [2], in assay [9], in assay [3] and in [6] was “inactive” in each case. Besides, the compound was classed as inactive in assay [5].

As for `CCC1(c2cccc(O)c2)CCCCN(C)C1` (centres undefined), the Potency result in assay [1], in assay [2], in [9], in assay [3], in [4] and in assay [6] was “inactive” in each case. Further, the Potency result in [8] was “inactive”. Moreover, the outcome in assay [5] and in assay [7] was inactive.

Take `CCC(C(N)=O)N1CCCC1=O` (centres undefined): the Potency entry in assay [1], in assay [2], in assay [9], in [3], in assay [4] and in assay [8] was “inactive” throughout. The outcome in assay [7] was inactive.

Take `CCCC[N+](=O)[O-]`: the Potency entry in assay [1], in assay [2], in assay [9], in [3], in assay [4] and in assay [6] was “inactive” in each case. Further, the Potency result in assay [8] was “inactive”. For the same compound, in assay [7], the compound was called inactive.

As for `CC(C)[N+](C)(CCC(C(N)=O)(c1ccccc1)c1ccccc1)C(C)C`, the Potency result in assay [1], in assay [2], in assay [9], in assay [3], in assay [4] and in [6] was “inactive” throughout. Besides, the Potency entry in [8] is “inactive”. The compound was classed as inactive in [5] and in [7].

Take `C#CC(C)(C)O`: the Potency entry in assay [1], in [2], in assay [9], in assay [3], in [4] and in assay [6] was “inactive” in each case.

On to `CN1COCN(Cc2cnc(Cl)s2)/C1=N\[N+](=O)[O-]`, for which the Potency entry in assay [1], in assay [2], in assay [9], in assay [3], in assay [4] and in [8] was “inactive” in each case. Moreover, the compound was called inactive in assay [7].

`CCOC(=O)N(C)N=O`: the Potency entry in [1], in assay [2], in assay [9], in assay [3], in assay [4] and in assay [6] was “inactive” throughout. Also, the Potency result in [8] was “inactive”. In addition, the compound was called inactive in [5] and in assay [7].

In the case of `NC1(c2ccccc2)CCCCC1`, the Potency result in assay [1], in assay [2], in [3], in assay [4], in assay [6] and in [8] was “inactive” each time. The call in [5] and in assay [7] was inactive.

As for `Clc1nc(Cl)nc(Nc2ccccc2Cl)n1`, the Potency result in assay [1], in assay [2], in assay [9], in [3], in [4] and in [6] was “inactive” in each case. For the same compound, the Potency entry in [8] is “inactive”. The call in [5] and in [7] was inactive.

With `Cn1c(N)nc2c3cccnc3ccc21`, the Potency in assay [1] was 26 µM (active). Besides, the Potency entry in assay [2], in assay [9], in [3], in assay [4], in [6] and in [8] was “inactive” each time. For the same compound, the compound was classed as inactive in [5].

`CCN[C@@H](C)Cc1ccccc1`: the Potency result in [1], in assay [2], in [9], in [4], in assay [6] and in [8] was “inactive” in each case. In addition, in [7], the outcome was inactive.

As to `O=C(O)C(Cl)Br` (centres undefined), the Potency result in [1], in assay [2], in assay [9], in [3], in assay [4] and in assay [8] was “inactive” each time. For the same compound, the result in assay [5] and in assay [7] was inactive.

As to `O=c1[nH]c2ccccc2n1C1CCNCC1`, the Potency result in assay [1], in assay [9], in assay [4] and in assay [8] was “inactive” throughout. For the same compound, the result in [7] was inactive.

`C=CCN1CC[C@]23CCCC[C@H]2[C@H]1Cc1ccc(O)cc13`: the Potency result in [1], in [9], in assay [3], in assay [4] and in [6] was “inactive” throughout. The compound was called inactive in [7].

For `CCCN1CCC[C@@H]2Cc3nc(N)ncc3C[C@H]21`, the Potency result in [2], in assay [9], in [3], in assay [4], in [6] and in assay [8] was “inactive” each time. Further, the compound was called inactive in assay [7].

On to `CC(C)C(C)(N)C#N` (centres undefined), for which the Potency entry in [1], in [2], in [3], in assay [4], in assay [6] and in [8] was “inactive” in each case. In addition, the compound was classed as inactive in [7].
